# Results published in ChEMBL document CHEMBL3988442, “University of Dundee, Small-Polar-MMV Screening Library” (2021).
# About 1,200 (3.2%) of roughly 38,000 compounds showed an effect of 50% or more. The median lay at about -58%. The sample holds strong results, similar compounds and a random draw of the others, so the mix is not that of the screen.
# Tested on: Plasmodium falciparum
# Test: Calibr Malaria Delayed Death Assay SOP
# Type: functional, organism-based
# Set-up: scale not given: in the data most compounds retested in dose-response had high values
# Conditions: concentration 4.99e-06 (unit not given; other assays of the set use mol/L)
row,Structure (SMILES),Percent Effect [%]
1,COc1ccc(F)cc1CN1CCC(O)(CN2CCCCC2)C1 (centres undefined),69.8
2,CCCN(C)CC1CCN(c2ncc(Br)cn2)C1 (centres undefined),-74.37
3,CCN(C(=O)CN1CCCC1Cc1ccccc1)c1ccccc1 (centres undefined),59.02
4,COCCN1C(=O)[C@H]2CC[C@@H]1CN(S(=O)(=O)c1cccc(Cl)c1)C2,-81.8
5,COc1ccc(Cn2cc(C(=O)N(C)Cc3ccn[nH]3)nn2)cc1,-12.45
6,CCN1CCN(c2ccc(F)cc2C(C)NCc2ccncc2)CC1 (centres undefined),71.8
7,CC(C)NC(=O)CNC(C)c1c(F)cccc1Cl (centres undefined),-63.71
8,CCOC(=O)N1CCc2ccccc2C12CCNCC2.Cl,52.81
9,CC(C)n1nnnc1-c1ccc(NC(=O)N(C)CCN(C)C)cc1F,-66.24
10,COc1ncccc1CNC1CCc2c(ccc(=O)n2CC2CC2)C1.O=C(O)C(F)(F)F.O=C(O)C(F)(F)F (centres undefined),-69.76
11,Cc1ccc(NC2CCN(C(=O)c3ccc(C#N)cc3)CC2)nn1,-90.82
12,CCSc1ccc(C(=O)NCCc2nnc(-c3ccco3)[nH]2)cn1,-77.1
13,Cc1cc(F)ccc1-n1cc(O)c(C(N)=O)n1,-184.1
14,O=C(NCC1(O)CCC1)c1c(O)cc(Cl)cc1Cl,-101.6
15,CCn1cc(CNC2CCN(c3cccc(Cl)c3)C2)cn1 (centres undefined),17.81
16,CCc1cnc2c(c1NCc1ccc(OC)cc1)c(=O)n(C)c(=O)n2C,-5.547
17,Cc1cccc(CN2CC3(CCN(Cc4ccco4)CC3)OCC2=O)n1.O=C(O)C(F)(F)F.O=C(O)C(F)(F)F,-46.8
18,Cc1ccc(S(=O)(=O)NCCc2ccoc2)s1,-129
19,CCC(=O)NCC(=O)NC(C)c1ccc(OCCC(C)C)cc1 (centres undefined),22.17
20,CNC(=O)N1CCC(NC(=O)c2cnn(C)c2)CC1,-113.2

row,Structure (SMILES),Percent Effect [%]
1,COc1cccc([C@H]2CN(C(C)=O)[C@@H]3CCN(Cc4ccsc4)C[C@H]23)c1.Cl,72.65
2,NCc1n[nH]c(-c2cccc(F)c2)n1,-72.36
3,CC(=O)c1cnc(N(C)Cc2cc(C)cc(C)n2)nc1C,10.35
4,CN1CCN(C(=O)c2cc3occc3n2Cc2ccccc2F)CC1,-0.5316
5,Cc1nn(C)c(C)c1C1CCCN1CCCc1nc2ccccc2o1 (centres undefined),18.49
6,Cc1nc(CN2CCCCC2Cn2cncn2)nc2ccccc12 (centres undefined),-55.02
7,Cc1csc(N2CCCN(C(=O)Cc3ccc(C)s3)CC2)n1,-98.4
8,Cc1ccc(CN(C)CC2(O)CCCN(C)C2)o1 (centres undefined),53.08
9,CC(C)c1nc(C2CCCN2Cc2ccon2)no1 (centres undefined),-96.31
10,C[C@H](NC(=O)OC(C)(C)C)c1nnc(S(=O)(=O)Cc2cccc(F)c2)o1,-198.9
11,CCCN(Cc1ccccn1)Cc1ccccc1OC,-102.5
12,Cc1ccc(N(CC(=O)N2CCCCC2)C(=O)C2CCCO2)cc1 (centres undefined),-77.19
13,COCCN(C)C[C@@H]1CN(C(=O)C(C)(C)c2ccccc2)C[C@@H]1CO,29.59
14,COC[C@@H]1CC[C@H]2[C@H](CCN2S(=O)(=O)c2cccc(F)c2)O1,-8.99
15,CN(Cc1cccs1)Cc1nnsc1Cl,-133.9
16,CCn1ncc(-c2cc(C(F)(F)F)nc(N3CCC(N)CC3)n2)c1C,64.36
17,O=C1c2cnc(N3CCCCC3)nc2CN1c1ccc2c(c1)OCO2,-196
18,c1ccc(Cn2cccn2)c(CN2CCCCC2CCn2ccnc2)c1 (centres undefined),62.85
19,NC(=O)C1(c2cnccn2)CCCN1Cc1ccccn1 (centres undefined),-37.82
20,Cc1ccc2nc(CN3CCCCC3CCn3cccn3)cn2c1 (centres undefined),-67.34

row,Structure (SMILES),Percent Effect [%]
1,Cc1sc2nc(C(F)(F)F)nc(N3CCCN(C)CC3)c2c1C,75.15
2,Cl.NC(CC1CCCC1)c1ccccc1 (centres undefined),67
3,COCCSCC(=O)NCc1ccc(N(C)C)cc1,-84.72
4,Cc1nc(NCc2coc(-c3ccccc3)n2)cc(C2CCNCC2)n1,-7.041
5,Cc1cc(C)c(Cn2cncn2)cc1CN1CCC(CN)C1 (centres undefined),68.64
6,N#Cc1cc(F)c(NCc2ccc(F)cc2)c(F)c1,-56.06
7,COc1ccc(CNC(C)Cn2cccn2)c(OC)c1OC.Cl (centres undefined),-41.68
8,Cc1noc([C@@]23CCO[C@@H]2CCN(S(=O)(=O)c2cccnc2)C3)n1,-112.8
9,CC(=O)N(Cc1noc(C2CC2)n1)C1CCN(Cc2cc(C)on2)C1 (centres undefined),-9.487
10,Cn1ccnc1CN1CCC(F)(F)C2(CCN(c3cnccn3)C2)C1.O=C(O)C(F)(F)F (centres undefined),-1.841
11,CCS(=O)(=O)N1CCCn2nnc(CNC(C)=O)c2C1,-63.27
12,Cc1nccn1CCCN1CCC(c2nccn2CC2CCC2)CC1,-43.9
13,CCc1ocnc1C(=O)N1CCOC(c2nc(C(C)C)n[nH]2)C1 (centres undefined),-32.06
14,CN(C)c1ncc(CNC(=O)Nc2ccc(C(F)(F)F)cc2)n1C,68.14
15,O=C(CCN1CCCC1c1cccc2c1OCCO2)N1CCOCC1 (centres undefined),-28.31
16,N#Cc1ccc(OCC(O)CN2CCc3cncnc3C2)cc1 (centres undefined),-94.24
17,CC(c1cc(F)ccc1F)N1CCN(Cc2nccn2C)CC1 (centres undefined),-48.8
18,NC(=O)CCC1CCCN(c2ccc3c(Cl)ccnc3c2F)C1 (centres undefined),-15.33
19,CCC(=O)NCC(=O)NCC1(c2c(F)cccc2F)CCCC1,72.49
